For 40 sequences, binding signal results are on record in publication PMC12820563, “FoxP3 forms a head-to-head dimer in vivo and stabilizes its multimerization on adjacent microsatellites”.

The full ranking holds about 16,000 sequences; the median of “rpm ratio (pull-down/input)” is about 0.5, and the highest 2% start at about 5.5. The sample holds the highest values, similar sequences and a random draw of the others, so the mix is not that of the screen.

This assay deals with T1, MBP-FoxP3dN (Mus musculus, UniProt Q99JB6 188-423).
T1 sequence: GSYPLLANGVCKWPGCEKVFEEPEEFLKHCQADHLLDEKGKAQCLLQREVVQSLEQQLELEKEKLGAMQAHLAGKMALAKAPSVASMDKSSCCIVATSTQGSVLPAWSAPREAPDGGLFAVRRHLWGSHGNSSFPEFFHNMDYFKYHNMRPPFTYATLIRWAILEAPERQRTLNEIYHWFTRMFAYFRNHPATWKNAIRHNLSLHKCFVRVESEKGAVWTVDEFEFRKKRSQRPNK
The assay can be described thus: PD-seq (MBP pull-down with sequencing); 20 mM Tris-HCl pH 7.5, 100 mM NaCl, 1.5 mM MgCl2, 0.4 uM protein, 0.1 uM dsDNA library, 30 min, room temperature, amylose pull-down; high values mean tight binding. Particulars: protein: recombinant; tags: His6-MBP; chain copies: 2; dsDNA, one strand shown. The essentials: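 In Tris pH 7.5 buffer with NaCl and MgCl2, 0.4 µM His6-MBP-tagged mouse FoxP3 or FoxP1 fragment lacking the N-terminus, from E. coli, met 0.1 µM Klenow-filled double-stranded degenerate DNA library for 30 min at room temperature. Three washes on amylose resin followed capture of the complexes, then proteinase K release of DNA, PCR barcoding and Illumina sequencing. Binding is taken as pooled-replicate reads-per-million enrichment of pull-down relative to input.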
Take “GATGATTGTTCTCCCAGCTGATGAATTGTTTTCGTCGAGTAAACAAATTTTCCTAATCTTTCTGTTCAAGCGCCATCTAC”: the binding signal was 3.95 RPM ratio (pull-down/input).
Then “GATGATTGTTCTCCCAGCTGATGAATTCGGATGGTCGAGTAAACAAATTTTCCTAATCTTTCTGTTCAAGCGCCATCTAC”, with 0.433 RPM ratio (pull-down/input); and “GATGATTGTTCTCCCAGCTGATGAATTTCCTGTGTCGAGTAAACAAATTTTCCTAATCTTTCTGTTCAAGCGCCATCTAC”, with 0.352 RPM ratio (pull-down/input).
As for “GATGATTGTTCTCCCAGCTGATGAATTATTCTGCTCGAGTAAACAAATTTTCCTAATCTTTCTGTTCAAGCGCCATCTAC”, the binding signal was 0.328 RPM ratio (pull-down/input).
In the case of “GATGATTGTTCTCCCAGCTGATGAATTGCATTCCTCGAGTAAACAAATTTTCCTAATCTTTCTGTTCAAGCGCCATCTAC”, the binding signal was 3.39 RPM ratio (pull-down/input).
For the sequence “GATGATTGTTCTCCCAGCTGATGAATTTTGTTAGTCGAGTAAACAAATTTTCCTAATCTTTCTGTTCAAGCGCCATCTAC”, the binding signal is 6.69 RPM ratio (pull-down/input).
As for “GATGATTGTTCTCCCAGCTGATGAATTGTAACCGTCGAGTAAACAAATTTTCCTAATCTTTCTGTTCAAGCGCCATCTAC”, the binding signal is 0.518 RPM ratio (pull-down/input).
Next, “GATGATTGTTCTCCCAGCTGATGAATTAGCTTCTTCGAGTAAACAAATTTTCCTAATCTTTCTGTTCAAGCGCCATCTAC”: 0.901 RPM ratio (pull-down/input); “GATGATTGTTCTCCCAGCTGATGAATTTGACGAGTCGAGTAAACAAATTTTCCTAATCTTTCTGTTCAAGCGCCATCTAC”: 0.235 RPM ratio (pull-down/input); “GATGATTGTTCTCCCAGCTGATGAATTCACGTGTTCGAGTAAACAAATTTTCCTAATCTTTCTGTTCAAGCGCCATCTAC”: 0.58 RPM ratio (pull-down/input).
“GATGATTGTTCTCCCAGCTGATGAATTTCTACCGTCGAGTAAACAAATTTTCCTAATCTTTCTGTTCAAGCGCCATCTAC”: the binding signal was 0.222 RPM ratio (pull-down/input).
Next, “GATGATTGTTCTCCCAGCTGATGAATTTTTTACCTCGAGTAAACAAATTTTCCTAATCTTTCTGTTCAAGCGCCATCTAC”: 0.228 RPM ratio (pull-down/input).
Consider “GATGATTGTTCTCCCAGCTGATGAATTCGTCGTATCGAGTAAACAAATTTTCCTAATCTTTCTGTTCAAGCGCCATCTAC”, for which the binding signal is 1.17 RPM ratio (pull-down/input).
Then “GATGATTGTTCTCCCAGCTGATGAATTATGCCACTCGAGTAAACAAATTTTCCTAATCTTTCTGTTCAAGCGCCATCTAC”, with 6.25 RPM ratio (pull-down/input); and “GATGATTGTTCTCCCAGCTGATGAATTCTGCGGGTCGAGTAAACAAATTTTCCTAATCTTTCTGTTCAAGCGCCATCTAC”, with 0.928 RPM ratio (pull-down/input).
With “GATGATTGTTCTCCCAGCTGATGAATTGACGTCTTCGAGTAAACAAATTTTCCTAATCTTTCTGTTCAAGCGCCATCTAC”, the binding signal is 0.448 RPM ratio (pull-down/input).
Next, “GATGATTGTTCTCCCAGCTGATGAATTCCGCAATTCGAGTAAACAAATTTTCCTAATCTTTCTGTTCAAGCGCCATCTAC”: 4.91 RPM ratio (pull-down/input).
In the case of “GATGATTGTTCTCCCAGCTGATGAATTGTGTGCGTCGAGTAAACAAATTTTCCTAATCTTTCTGTTCAAGCGCCATCTAC”, the binding signal is 2.16 RPM ratio (pull-down/input).
In the case of “GATGATTGTTCTCCCAGCTGATGAATTATGTGTATCGAGTAAACAAATTTTCCTAATCTTTCTGTTCAAGCGCCATCTAC”, the binding signal was 5.73 RPM ratio (pull-down/input).
Next, “GATGATTGTTCTCCCAGCTGATGAATTTCGCAACTCGAGTAAACAAATTTTCCTAATCTTTCTGTTCAAGCGCCATCTAC”: 5.53 RPM ratio (pull-down/input); “GATGATTGTTCTCCCAGCTGATGAATTGATCAAGTCGAGTAAACAAATTTTCCTAATCTTTCTGTTCAAGCGCCATCTAC”: 0.245 RPM ratio (pull-down/input); “GATGATTGTTCTCCCAGCTGATGAATTGAAGTCTTCGAGTAAACAAATTTTCCTAATCTTTCTGTTCAAGCGCCATCTAC”: 0.312 RPM ratio (pull-down/input).
Then “GATGATTGTTCTCCCAGCTGATGAATTTGTGCATTCGAGTAAACAAATTTTCCTAATCTTTCTGTTCAAGCGCCATCTAC”, with 7.63 RPM ratio (pull-down/input).
Next, “GATGATTGTTCTCCCAGCTGATGAATTAGTTAGGTCGAGTAAACAAATTTTCCTAATCTTTCTGTTCAAGCGCCATCTAC”: 1.51 RPM ratio (pull-down/input).
In the case of “GATGATTGTTCTCCCAGCTGATGAATTGGTTACCTCGAGTAAACAAATTTTCCTAATCTTTCTGTTCAAGCGCCATCTAC”, the binding signal was 0.673 RPM ratio (pull-down/input).
Then “GATGATTGTTCTCCCAGCTGATGAATTAGGCATCTCGAGTAAACAAATTTTCCTAATCTTTCTGTTCAAGCGCCATCTAC”, with 6.82 RPM ratio (pull-down/input); and “GATGATTGTTCTCCCAGCTGATGAATTGTGGCTGTCGAGTAAACAAATTTTCCTAATCTTTCTGTTCAAGCGCCATCTAC”, with 1.13 RPM ratio (pull-down/input).
Next, “GATGATTGTTCTCCCAGCTGATGAATTGCCTGTGTCGAGTAAACAAATTTTCCTAATCTTTCTGTTCAAGCGCCATCTAC”: 0.881 RPM ratio (pull-down/input); “GATGATTGTTCTCCCAGCTGATGAATTTGCGTGTTCGAGTAAACAAATTTTCCTAATCTTTCTGTTCAAGCGCCATCTAC”: 3.79 RPM ratio (pull-down/input).
Then “GATGATTGTTCTCCCAGCTGATGAATTCGTGCCATCGAGTAAACAAATTTTCCTAATCTTTCTGTTCAAGCGCCATCTAC”, with 2.18 RPM ratio (pull-down/input).
Take “GATGATTGTTCTCCCAGCTGATGAATTTGTTTCTTCGAGTAAACAAATTTTCCTAATCTTTCTGTTCAAGCGCCATCTAC”: the binding signal is 6.78 RPM ratio (pull-down/input).
Then “GATGATTGTTCTCCCAGCTGATGAATTAGACTCCTCGAGTAAACAAATTTTCCTAATCTTTCTGTTCAAGCGCCATCTAC”, with 0.422 RPM ratio (pull-down/input); and “GATGATTGTTCTCCCAGCTGATGAATTTTGAGCATCGAGTAAACAAATTTTCCTAATCTTTCTGTTCAAGCGCCATCTAC”, with 0.906 RPM ratio (pull-down/input); and “GATGATTGTTCTCCCAGCTGATGAATTCGGCATTTCGAGTAAACAAATTTTCCTAATCTTTCTGTTCAAGCGCCATCTAC”, with 5.91 RPM ratio (pull-down/input).
Regarding “GATGATTGTTCTCCCAGCTGATGAATTACCCATGTCGAGTAAACAAATTTTCCTAATCTTTCTGTTCAAGCGCCATCTAC”, the binding signal is 0.294 RPM ratio (pull-down/input).
Next, “GATGATTGTTCTCCCAGCTGATGAATTGCCATTTTCGAGTAAACAAATTTTCCTAATCTTTCTGTTCAAGCGCCATCTAC”: 1.02 RPM ratio (pull-down/input); “GATGATTGTTCTCCCAGCTGATGAATTCGTATCGTCGAGTAAACAAATTTTCCTAATCTTTCTGTTCAAGCGCCATCTAC”: 1.53 RPM ratio (pull-down/input).
Next, “GATGATTGTTCTCCCAGCTGATGAATTGGTAGCTTCGAGTAAACAAATTTTCCTAATCTTTCTGTTCAAGCGCCATCTAC”: 0.798 RPM ratio (pull-down/input); “GATGATTGTTCTCCCAGCTGATGAATTTCTGTTTTCGAGTAAACAAATTTTCCTAATCTTTCTGTTCAAGCGCCATCTAC”: 1.13 RPM ratio (pull-down/input); “GATGATTGTTCTCCCAGCTGATGAATTAGAATGTTCGAGTAAACAAATTTTCCTAATCTTTCTGTTCAAGCGCCATCTAC”: 0.671 RPM ratio (pull-down/input).
